Consider 96 compounds from PubChem BioAssay AID1578 (Sanford-Burnham Center for Chemical Genomics, 2009).

The structures appear in SMILES notation. The whole screen tested about 290,000 compounds, of which about 3,000 (1%) were called active. What follows is part of a selection rich in actives, with near analogues and random picks from the rest. Values without a mark were called inactive. No stated cut-off is given here; in the data, active means inhibition mostly above about 36% (no sharp cut-off); inactive means mostly below about 34%.

The test is described as follows: inhibition of NOD1-driven NF-kB reporter – cell-based, luminescence, uHTS, primary screen (AID 1578).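 Further: HEK-293T reporter cells stimulated with the NOD1 agonist gamma-tri-DAP.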 The conditions noted are these: NOD1-driven NF-kB luciferase reporter cells, at 4 µM, stronger effect = higher value.
In the case of `COc1ccc(C(=O)/C=C/C(=O)N(CC(=O)NC2CCCCC2)Cc2ccc(F)cc2)c(O)c1`, the inhibition is 16.3%.

On to `O=C1CC(Cc2ccc(Br)cc2)C(=O)N1c1ccccc1` (stereo unspecified), for which the inhibition was -19.8%.

With `c1ccc(COc2cccc(CNCc3cccnc3)c2)cc1`, the inhibition was -20%.

Turning to `CSc1ccccc1C(=O)Nc1cccc(N(C)S(C)(=O)=O)c1`, the inhibition is -8.4%.

Turning to `Cc1ccc(O)c(C=Nc2cc(C)ccc2O)c1`, the inhibition is -25.5%.

`Cc1ccc(OCC(O)CN2C(=O)NC(C)(C)C2=O)c(C)c1` (stereo unspecified): the inhibition was -16.8%.

Consider `Cc1ccc2c(c1)c1c(n2CC(O)Cn2ccnc2C)C(=O)CCC1` (stereo unspecified), for which the inhibition is -18.6%.

For the compound `Cc1ccc(-n2c(-c3ccccc3)c[n+]3c2CCc2ccccc2-3)c(C)c1`, the inhibition is 66% (active).

As to `O=C(NCCN1C(=O)S/C(=C\c2ccc(F)cc2)C1=O)c1cccc(S(=O)(=O)N2CCOCC2)c1`, the inhibition is 21.8%.

Turning to `CCOC(=O)C1=C(CN2CCCCCC2)NC(=O)NC1c1ccc2c(c1)OCO2` (stereo unspecified), the inhibition was -36.5%.

Turning to `N#C/C(=C\c1ccc2c(c1)OCCO2)C(=O)Nc1ccc(C(=O)O)cc1`, the inhibition was 1.3%.

For `Cc1cccc(N2CCN(C(=O)c3cc(S(=O)(=O)N4CCOCC4)cn3C)CC2C)c1` (stereo unspecified), the inhibition was -17.7%.

For `O=C(/C=C/c1ccccc1)c1ccccn1`, the inhibition was -15.9%.

`Cc1ccc(Nc2nc(-c3ccccc3)cs2)nc1`: the inhibition is -37%.

As for `O=C(NCc1nnc(SCC(=O)N2CCCc3ccccc32)o1)c1ccco1`, the inhibition was -0.1%.

In the case of `C=CCNC(=S)N/N=C/c1ccc(-c2cccc([N+](=O)[O-])c2)o1`, the inhibition is -8.7%.

In the case of `CCOC(=O)CC1C(=O)NCCN1c1nc2c(C)cccn2c(=O)c1/C=C1\SC(=S)N(CC(C)C)C1=O` (stereo unspecified), the inhibition is 32% (active).

Regarding `Cc1ccc(C)c(C(C)NC(=S)NCc2ccc(F)cc2)c1` (stereo unspecified), the inhibition was 52.6% (active).

For `Cc1cccc(COCC(CC(C)C)N2CCN(C(=O)c3ccc(C(C)(C)C)cc3)CCC2=O)c1` (stereo unspecified), the inhibition was 77% (active).

On to `COCCn1c(-c2ccc(OC)cc2)cnc1SCC(=O)Nc1cccc2ccccc12`, for which the inhibition is -37.9%.

For `O=Nc1ccc(O)c2ncccc12`, the inhibition is 19.6%.

For the compound `Cc1c(C(=O)O)oc2ccc(S(=O)(=O)N3CC(C)CC(C)C3)cc12` (stereo unspecified), the inhibition was -13%.

In the case of `CC(=O)NC(Cc1ccc(C)cc1)C(=O)NC1CCN(C(=O)c2ccc([N+](=O)[O-])cc2)CC1` (stereo unspecified), the inhibition is -4.9%.

Regarding `CCOC(=O)/C=C/C(=O)OCC(=O)NC(c1ccccc1)c1ccccc1`, the inhibition was 25.7%.

For `CCOc1ccc2c(c1)OC(c1ccc(C)cc1)(C(F)(F)F)NC2=O` (stereo unspecified), the inhibition was 101% (active).

`CN1C=CC=C/C1=C1\SC(=S)N(N)C1=O`: the inhibition was -40.2%.

Turning to `Cc1ccc(NC(=O)c2cncc(Br)c2)c([N+](=O)[O-])c1`, the inhibition was 5.4%.

In the case of `Cc1ccc(C(C(=O)NC2CCCCC2)N(Cc2ccccc2)C(=O)Cc2c[nH]c3ccccc23)o1` (stereo unspecified), the inhibition is -26.2%.

Regarding `COc1cc2cc(Br)cc(Br)c2nc1C`, the inhibition is 37.7%.

As to `CCn1c(Cl)c(C=O)s/c1=N\S(=O)(=O)c1ccccc1`, the inhibition was 34% (active).

For `O=C(N/N=C/c1ccccc1)c1ccc(-c2ccccc2)cc1`, the inhibition is -17.2%.

Take `Cc1cc(C)n2nc(C(=O)Nc3c(C)nn(Cc4ccc(F)cc4)c3C)cc2n1`: the inhibition was -36.9%.

For the compound `CN1CCc2c(sc(NC(=O)C3COc4ccccc4O3)c2C(N)=O)C1` (stereo unspecified), the inhibition is -27.9%.

For the compound `Cc1ccc(C(=O)NCCCNC(=O)c2ccc(Cl)cc2)cn1`, the inhibition was -10.8%.

With `CCOC(=O)Cn1cncc1-c1ccc([N+](=O)[O-])cc1`, the inhibition was 10.5%.

As for `O=S(=O)(c1ccc(S(=O)(=O)N2CCC(O)CC2)cc1)N1CCCC1`, the inhibition was 29.3%.

`N/C(=N\OC(=O)c1cc(Br)ccc1Cl)c1ccccn1`: the inhibition was -19.5%.

For the compound `CCOCCCNC(=S)N1CCN(Cc2ccco2)CC1`, the inhibition is 57.4% (active).

On to `CNC(=S)N(CCc1c(C)[nH]c2ccc(Cl)cc12)Cc1cccnc1`, for which the inhibition is 46.2% (active).

`COc1ccccc1C(=O)Nc1ccccc1C(=O)NCc1ccco1`: the inhibition is 25.7%.

As to `Cc1ccc(S(=O)(=O)NC(=NC(C)C)c2ccccc2)cc1`, the inhibition is -28.2%.

On to `Cc1ccc(C(=O)N(CC(=O)NC2CCCCC2)c2ccccc2F)s1`, for which the inhibition is -27%.

As for `O=C(Cc1ccccc1)c1ccc2c(c1)OCCO2`, the inhibition is -43.1%.

In the case of `O=C(Nc1ccccc1)Nc1cccc(C(F)(F)F)c1`, the inhibition was -33.9%.

For the compound `C=C1C(=O)C=C2CN(C(=O)c3ccccc3)[C@@](Cc3ccc(F)cc3)(C(=O)OC)[C@@H]12`, the inhibition is 98.5% (active).

In the case of `CC1CCc2cc(F)ccc2N1C(=O)CCl` (stereo unspecified), the inhibition is 66.7% (active).

As to `COCc1nnc(NC(=O)C2CCN(C(=O)c3ccco3)CC2)s1`, the inhibition was -4%.

Regarding `O=C(NC(=S)Nc1ncccn1)c1ccc(Cl)cc1Cl`, the inhibition is -41.6%.

Regarding `CCN(CC)S(=O)(=O)c1cc([N+](=O)[O-])ccc1NNC(=O)Nc1ccccc1`, the inhibition was -23.4%.

For `COCCN1CCn2c(nc3cc(NC(=O)c4cccs4)ccc32)C1`, the inhibition is -28.2%.

In the case of `CCN(CC)S(=O)(=O)c1ccc(N/N=C(\C)c2ccncc2)c([N+](=O)[O-])c1`, the inhibition was 31%.

With `CSc1nncc(-c2ccc(F)cc2)n1`, the inhibition is 12.5%.

On to `Cc1cc(C)c(S(=O)(=O)c2ccccc2)c(N2CCOCC2)n1`, for which the inhibition was -15.6%.

`O=S(=O)(Nc1nc2ccccc2[nH]1)c1ccc2ccccc2c1`: the inhibition was 56.9%.

As to `O=S(=O)(c1ccc(Cl)cc1)n1cnc2ccccc21`, the inhibition is -31.4%.

As for `Fc1ccc(-n2nnc(-c3nccs3)n2)cc1`, the inhibition was -26%.

Consider `Oc1ccc2ccccc2c1/C=N/Nc1ccccc1`, for which the inhibition is -38.9%.

Consider `COc1ccc(C(=O)C2CCN(CC(=O)Nc3ccc(OC)cc3OC)CC2)cc1`, for which the inhibition was -10.7%.

`COC(=O)c1ccc(CN2C(=O)C(C)N(C(=O)c3c(F)cccc3F)c3ccccc32)cc1` (stereo unspecified): the inhibition is -2.1%.

In the case of `CCCCNC(=S)Nc1ccc(Cl)cc1`, the inhibition is 0.1%.

With `Cc1cccc(C)c1Nc1nnc(SCC(=O)Nc2cc(S(=O)(=O)N3CCCCC3)ccc2Cl)s1`, the inhibition is 44.5%.

As for `COC(=O)C1(CC2CC(c3cccc(Br)c3)=NO2)CCN(C(=O)OC(C)(C)C)CC1` (stereo unspecified), the inhibition is 43.4% (active).

As to `CCc1ccc(-n2cccc2/C=C2/C(=N)N3C(=NC2=O)SN=C3S(C)(=O)=O)cc1`, the inhibition was 1.2%.

For the compound `CC(=O)N1CCc2cc(S(=O)(=O)NCC(=O)NCc3ccc(F)cc3)ccc21`, the inhibition was -8%.

As to `CCCn1c(N)c(N(CCOC)C(=O)/C=C/c2cccc(Cl)c2)c(=O)[nH]c1=O`, the inhibition was -16.5%.

For the compound `CC(=O)Nc1ncnc2c1c(-c1ccc(Cl)cc1)nn2C(C)(C)C`, the inhibition was 39.6%.

For `COCCCNC(=O)Cn1c(=O)n(Cc2ccc(F)cc2)c(=O)c2sccc21`, the inhibition was -8.2%.

Regarding `CC(=O)c1ccc(NC(=O)C2CCCN(C(=O)c3ccc(Cl)cc3)C2)cc1` (stereo unspecified), the inhibition is -22.6%.

Regarding `COc1ccc(CNCc2ccc(F)cc2)c(OC)c1`, the inhibition is -19.8%.

With `O=C(CCl)Nc1ccccc1Sc1ccccc1`, the inhibition is 21.3%.

In the case of `Cc1oc2c(c(C)cc3oc(=O)c(CC(=O)N[C@@H](CC(C)C)C(=O)O)c(C)c32)c1C`, the inhibition was -2.2%.

As to `COc1ccc2sc(NC(=O)CC(C)C)nc2c1`, the inhibition was -66.7%.

`Cc1c(C(C)C)c(=O)n(-c2ccc(S(=O)(=O)NCc3ccccc3)cc2)n1C`: the inhibition is 44.6% (active).

As to `Cc1cc(C2=NNC(=NC3CC3)SC2)c(C)n1Cc1ccco1`, the inhibition was 90.4% (active).

Consider `CCOc1ccc(OCc2ccc(C(=O)NC(C)C)o2)cc1`, for which the inhibition was -2.6%.

Regarding `COC(=O)COc1cccc2c(=O)n(CC(=O)NCCc3ccccc3)ccc12`, the inhibition was -38.1%.

Regarding `Cc1ccccc1C(=O)Nc1ccccn1`, the inhibition is -7.2%.

Regarding `CN(C)S(=O)(=O)c1cccc(NC(=O)c2ccncc2)c1`, the inhibition was -4.4%.

On to `C=CCn1c(C)cc(C2=NNC(=NC(C)(C)C)SC2)c1C`, for which the inhibition is 65%.

In the case of `C(=N\Nc1nc2ccccc2[nH]1)/c1ccc2c(c1)OCCO2`, the inhibition is -1.4%.

`CC1(C)CC(=O)C(C(c2ccccc2F)C2C(=O)CC(C)(C)CC2=O)C(=O)C1`: the inhibition was 0.7%.

In the case of `Cc1ccc2c(c1)sc1ncc(NC(=O)c3ccc(F)cc3)c(=O)n12`, the inhibition was -34.8%.

For `COc1cc(NC(=O)CSc2nccc(=O)[nH]2)c(C)cc1[N+](=O)[O-]`, the inhibition is -24.5%.

For the compound `O=C(Nc1ccccc1)c1cc2ccccc2c(=O)s1`, the inhibition was 63.7% (active).

Take `CC(c1ccco1)N(C(=O)C12CC3CC(CC(C)(C3)C1)C2)c1ccccn1` (stereo unspecified): the inhibition was 31.7% (active).

For `O=C(NC(CO)c1ccccc1)c1ccco1` (stereo unspecified), the inhibition was 3%.

For the compound `CCc1ccc(-c2cc(C)no2)cc1S(=O)(=O)N1CCN(c2ccc(F)cc2)CC1`, the inhibition was 5.8%.

With `CC(CCN1CCOCC1)c1ccccc1` (stereo unspecified), the inhibition was -28%.

With `COC(=O)Cc1[nH]n(-c2nc3ccccc3s2)c(=O)c1C(C)=Nc1ccc(Cl)cc1`, the inhibition was 1%.

Consider `CCOc1ccc(NC(=O)Nc2ccc(NC(C)=O)cc2)cc1`, for which the inhibition is -22.3%.

Take `Cc1nc2nc[nH]n2c(=O)c1CC(=O)O`: the inhibition was 14.8%.

Take `O=C1OCC/C1=C\c1ccc2c(c1)OCO2`: the inhibition is -0.1%.

On to `COc1ccc(CCNC(=O)c2cc(C)oc2C)cc1`, for which the inhibition is -16%.

Take `O=C(C1COc2ccccc2O1)N1CCCC1` (stereo unspecified): the inhibition is 9.4%.

On to `CC(=O)c1ccc(NC(=O)c2cnsn2)cc1`, for which the inhibition is 44.1%.

With `CS(=O)(=O)N1CCN(c2ccccc2NC(=O)c2cc(Br)ccc2Cl)CC1`, the inhibition is -10.8%.
